# PMC11574364
# Columns and labels:
# Experiment in all cases: protein domain microarray probed with biotinylated miRNA; Domain array: 20 mM Tris-HCl pH 7.4, 200 mM KCl, 0.2 mM EDTA, 0.05% NP40, 2 ug/ul heparin, overnight 4 C. ORF array: PBS pH 7.0 with RNase inhibitor, 100 ng RNA; high values mean tight binding
# Settings in all cases: ssRNA
# CELF6(1-2) = CELF6(1-2) (Homo sapiens, UniProt Q96J87)
# hnRNP-D-like = target: T1, hnRNP-D-like (Homo sapiens, UniProt O14979)
# T1 sequence: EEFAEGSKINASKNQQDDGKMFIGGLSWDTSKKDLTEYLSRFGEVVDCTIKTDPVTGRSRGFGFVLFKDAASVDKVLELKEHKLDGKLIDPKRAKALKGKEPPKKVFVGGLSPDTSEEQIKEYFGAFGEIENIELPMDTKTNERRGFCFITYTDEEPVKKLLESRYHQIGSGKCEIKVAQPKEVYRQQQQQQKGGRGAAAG
# IGF2BP2 = IGF2BP2 (Homo sapiens, UniProt Q9Y6M1)
# Sequence of IGF2BP2 (Q9Y6M1 1-177): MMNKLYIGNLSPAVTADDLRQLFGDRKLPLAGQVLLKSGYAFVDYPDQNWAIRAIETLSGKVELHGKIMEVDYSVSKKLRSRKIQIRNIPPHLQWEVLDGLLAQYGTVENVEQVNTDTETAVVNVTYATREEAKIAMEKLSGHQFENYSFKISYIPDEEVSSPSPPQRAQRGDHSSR
# PABPNL1 = target: T2, PABPNL1 (Homo sapiens, UniProt A6NDY0)
# T2 sequence: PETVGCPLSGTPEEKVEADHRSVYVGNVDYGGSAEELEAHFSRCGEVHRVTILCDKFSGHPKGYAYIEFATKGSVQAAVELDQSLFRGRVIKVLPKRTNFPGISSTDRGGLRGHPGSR
# MYEF2(1-2) = target: T3, MYEF2(1-2) (Homo sapiens, UniProt Q9P2K5)
# T3 sequence: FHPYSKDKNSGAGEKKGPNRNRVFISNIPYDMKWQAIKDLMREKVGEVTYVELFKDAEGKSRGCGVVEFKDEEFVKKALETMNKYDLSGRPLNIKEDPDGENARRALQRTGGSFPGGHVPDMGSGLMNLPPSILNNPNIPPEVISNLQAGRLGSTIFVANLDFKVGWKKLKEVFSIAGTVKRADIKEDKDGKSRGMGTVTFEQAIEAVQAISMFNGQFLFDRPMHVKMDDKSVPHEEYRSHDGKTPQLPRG
# CIRBP = target: T4, CIRBP (Homo sapiens, UniProt Q14011)
# T4 sequence: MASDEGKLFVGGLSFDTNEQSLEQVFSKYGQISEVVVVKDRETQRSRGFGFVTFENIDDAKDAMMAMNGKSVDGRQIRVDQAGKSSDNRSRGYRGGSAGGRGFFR
# ELAVL4 = ELAVL4 (Homo sapiens, UniProt P26378)
# Sequence of ELAVL4 (P26378 30-385): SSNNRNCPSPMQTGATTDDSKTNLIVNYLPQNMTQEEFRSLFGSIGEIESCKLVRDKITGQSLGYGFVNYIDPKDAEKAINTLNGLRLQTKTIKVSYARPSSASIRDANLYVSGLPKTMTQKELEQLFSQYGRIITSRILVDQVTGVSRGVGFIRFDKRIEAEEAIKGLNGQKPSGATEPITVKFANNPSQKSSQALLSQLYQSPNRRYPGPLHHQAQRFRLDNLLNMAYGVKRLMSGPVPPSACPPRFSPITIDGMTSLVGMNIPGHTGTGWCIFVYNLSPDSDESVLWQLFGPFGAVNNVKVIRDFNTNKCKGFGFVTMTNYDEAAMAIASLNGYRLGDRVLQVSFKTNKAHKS
# NIFK = NIFK (Homo sapiens, UniProt Q9BYG3)
# PABPC5 = PABPC5 (Homo sapiens, UniProt Q96DU9)
# Sequence of PABPC5 (Q96DU9 whole entry): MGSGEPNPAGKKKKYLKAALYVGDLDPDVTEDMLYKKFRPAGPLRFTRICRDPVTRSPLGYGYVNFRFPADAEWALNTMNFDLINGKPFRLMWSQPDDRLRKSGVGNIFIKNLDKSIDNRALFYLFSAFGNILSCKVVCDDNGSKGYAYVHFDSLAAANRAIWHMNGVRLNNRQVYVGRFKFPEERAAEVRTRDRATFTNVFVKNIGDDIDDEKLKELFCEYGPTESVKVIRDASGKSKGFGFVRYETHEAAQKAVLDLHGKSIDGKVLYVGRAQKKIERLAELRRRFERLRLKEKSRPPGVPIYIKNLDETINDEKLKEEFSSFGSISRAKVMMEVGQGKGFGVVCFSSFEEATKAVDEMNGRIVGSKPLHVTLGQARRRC
# NCBP2 = target: T5, NCBP2 (Homo sapiens, UniProt P52298)
# T5 sequence: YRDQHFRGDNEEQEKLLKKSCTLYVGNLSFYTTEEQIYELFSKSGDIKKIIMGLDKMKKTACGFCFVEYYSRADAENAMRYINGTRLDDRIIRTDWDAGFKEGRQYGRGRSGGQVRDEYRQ
# Sequence of CELF6(1-2) (Q96J87 21-233): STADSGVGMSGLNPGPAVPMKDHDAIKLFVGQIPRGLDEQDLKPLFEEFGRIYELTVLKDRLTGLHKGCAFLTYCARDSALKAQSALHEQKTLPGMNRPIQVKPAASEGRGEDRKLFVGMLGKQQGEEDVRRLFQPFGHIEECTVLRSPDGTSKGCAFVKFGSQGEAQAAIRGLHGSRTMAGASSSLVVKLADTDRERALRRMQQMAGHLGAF
sequence,measurement,setting,value
UAGCUUAUCAGACUGAUGUUGA,binding signal,CELF6(1-2),32.2 ± 4.03 fluorescence intensity
same,binding signal,hnRNP-D-like,40.3 ± 4.07 fluorescence intensity
same,binding signal,IGF2BP2,21.5 ± 2.16 fluorescence intensity
same,binding signal,PABPNL1,322 ± 10.4 fluorescence intensity
same,binding signal,MYEF2(1-2),393 ± 6.4 fluorescence intensity
same,binding signal,CIRBP,801 ± 174 fluorescence intensity
same,binding signal,ELAVL4,825 ± 34.8 fluorescence intensity
UGAGGUAGUAGGUUGUAUAGUU,binding signal,CELF6(1-2),28.4 ± 3.05 fluorescence intensity
same,binding signal,hnRNP-D-like,288 ± 15.7 fluorescence intensity
same,binding signal,IGF2BP2,28.3 ± 5.47 fluorescence intensity
same,binding signal,NIFK,23 ± 0.658 fluorescence intensity
same,binding signal,PABPNL1,531 ± 16.5 fluorescence intensity
same,binding signal,PABPC5,52 ± 3.7 fluorescence intensity
same,binding signal,MYEF2(1-2),228 ± 4.88 fluorescence intensity
same,binding signal,CIRBP,1010 ± 76.7 fluorescence intensity
same,binding signal,ELAVL4,725 ± 56.5 fluorescence intensity
AGAGGUAGUAGGUUGCAUAGUU,binding signal,CELF6(1-2),88.4 ± 8.85 fluorescence intensity
same,binding signal,NCBP2,29.2 ± 11.8 fluorescence intensity
same,binding signal,hnRNP-D-like,601 ± 9.77 fluorescence intensity
same,binding signal,IGF2BP2,130 ± 20.3 fluorescence intensity
same,binding signal,NIFK,81.96 ± 0.608 fluorescence intensity
same,binding signal,PABPNL1,1510 ± 38.3 fluorescence intensity
same,binding signal,PABPC5,351 ± 14.6 fluorescence intensity
same,binding signal,MYEF2(1-2),1130 ± 77.2 fluorescence intensity
same,binding signal,CIRBP,2620 ± 43 fluorescence intensity
same,binding signal,ELAVL4,1830 ± 31 fluorescence intensity
UGAGGUAGUAGGUUGUAUGGUU,binding signal,CELF6(1-2),89.8 ± 3.29 fluorescence intensity
same,binding signal,NCBP2,66.8 ± 8.78 fluorescence intensity
same,binding signal,hnRNP-D-like,741 ± 27.9 fluorescence intensity
same,binding signal,IGF2BP2,49.2 ± 7.44 fluorescence intensity
same,binding signal,NIFK,138 ± 7.4 fluorescence intensity
same,binding signal,PABPNL1,1110 ± 57.4 fluorescence intensity
same,binding signal,PABPC5,291 ± 13.4 fluorescence intensity
same,binding signal,MYEF2(1-2),789 ± 41.9 fluorescence intensity
same,binding signal,CIRBP,1980 ± 32.4 fluorescence intensity
same,binding signal,ELAVL4,1450 ± 42.8 fluorescence intensity
UGAGGUAGUAGGUUGUGUGGUU,binding signal,CELF6(1-2),224 ± 12 fluorescence intensity
same,binding signal,NCBP2,68.7 ± 13.2 fluorescence intensity
same,binding signal,hnRNP-D-like,751 ± 46.5 fluorescence intensity
same,binding signal,IGF2BP2,60.9 ± 10.8 fluorescence intensity
same,binding signal,NIFK,207 ± 7.23 fluorescence intensity
same,binding signal,PABPNL1,1609 ± 3.14 fluorescence intensity
same,binding signal,PABPC5,304 ± 27.6 fluorescence intensity
same,binding signal,MYEF2(1-2),1050 ± 50.7 fluorescence intensity
same,binding signal,CIRBP,2020 ± 38.1 fluorescence intensity
same,binding signal,ELAVL4,1510 ± 102 fluorescence intensity
CAGUGCAAUGAUGAAAGGGCAU,binding signal,CELF6(1-2),105 ± 14.1 fluorescence intensity
same,binding signal,hnRNP-D-like,250 ± 14.8 fluorescence intensity
same,binding signal,IGF2BP2,91.7 ± 5.63 fluorescence intensity
same,binding signal,NIFK,38.6 ± 4.43 fluorescence intensity
same,binding signal,PABPNL1,2030 ± 144 fluorescence intensity
same,binding signal,PABPC5,187 ± 8.46 fluorescence intensity
same,binding signal,MYEF2(1-2),826 ± 53.3 fluorescence intensity
same,binding signal,CIRBP,2040 ± 82.9 fluorescence intensity
same,binding signal,ELAVL4,1170 ± 66.8 fluorescence intensity
